In the library only some 3.6% were active in any assay of this set; here they are far more common.
PMP22 txn – modulators of PMP22 gene transcription in S16 Schwann cells; S16 Pmp22-F2sN Schwann cells, FLuc/NLuc coincidence luminescence, 24 h; Potency, µM (highest dose often 57.5 µM), hits mostly inhibitors; actives 2% (n = 43,000); AID 1508649; active = clear falling dose curves in both reporters; inconclusive = both reporters move, but less clearly or upward; inactive = either reporter flat; the % is the NLuc reporter signal
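S16 Schwann cells carrying FLuc/NLuc coincidence reporter in the Pmp22 3' UTR treated with compound 24 h at 37C; FLuc then NLuc luminescence read sequentially by dual-luciferase reagents.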
mTORC1 inh – reduces mTORC1 signaling in Tsc2 and p53 null MEF cells; Tsc2-/- p53-/- MEF, phospho-rpS6 immunofluorescence/PI, 24 h; Potency, µM (titrated, usually from 38.3 µM), actives largely listed as inhibitors; actives 0.78% (n = 44,000); AID 493208; also: nearly all actives have a fitted effect of over 50% in size
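Readout is phospho-S6 Alexa 488 signal normalized to PI per well, reported as % active cells with thresholds set from rapamycin (7.5 nM) and DMSO controls. Cells: Tsc2-/-, p53-/- MEFs, 24 hrs compound at 37 C; PI cell number serves as viability.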
HTT-AS promoter – HTT-AS promoter activation; actives 0.24% (n = 48,000); AID 1508624; HEK293 HTT-AS promoter firefly luciferase reporter, 24 h; response scale: percent change from vehicle, -100% = no light; Potency, µM (doses to about 57.5 µM), hits mostly activators; also: nearly all actives have a fitted effect of over 55% in size
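Firefly luciferase readout (Dual-Glo, 10 min RT) after 24 h, 37 °C compound exposure (final up to 57.5 uM) of HEK293 reporter cells cultured 24 h beforehand; PTC124 at 50 uM final as control inhibitor; activity scaled vehicle 0%, zero RLU -100%.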
S16 F2sN tox – S16 Schwann cell cytotoxicity; S16 Pmp22-F2sN Schwann cells viability, CellTiter-Glo, 24 h; Potency, µM (highest dose often 57.5 µM), most hits filed as cytotoxic; actives 0.48% (n = 43,000); AID 1508642; also: nearly all actives have a fitted effect of over 65% in size
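Viability was measured by CellTiter-Glo luminescence (15 min, room temperature). This followed 24 h at 37 °C of compound exposure (23 nL pin transfer) in S16 Pmp22-F2sN Schwann cells, 500-1,000 per well.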
HTT prom inh – HTT promoter inhibition | Potency, µM (series often up to 57.5 µM), usual class: inhibitors | HEK293 HTT promoter firefly luciferase reporter, 24 h | AID 1508623 | actives 0.93% (n = 48,000); also: nearly all actives have a fitted effect of over 50% in size
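HEK293 cells carrying firefly luciferase reporters were seeded at 2,500 per well in Opti-MEM and cultured for 24 h. They were then treated with compounds at up to 57.5 uM final for 24 h at 37 degrees C before Dual-Glo luminescence readout.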
NLuc saturating – counter-screen for PMP22 expression modulators: NanoLuc inhibition, saturating substrate; shares compounds with PMP22 txn; Secreted NLuc enzyme (filtered S16 cell medium), Nano-Glo luminescence; Potency, µM (titrated, usually from 57.5 µM), actives largely listed as inhibitors; actives 4% (n = 690)
NLuc Km ctr – inhibits NanoLuc under Km conditions, PMP22 counter-screen; shares compounds with PMP22 txn; Potency, µM (top dose mostly 57.5 µM), most hits filed as inhibitors; secreted NLuc enzyme, coelenterazine luminescence, Km conditions; actives 5% (n = 690)
FLuc counter – counter-screen for PMP22 expression modulators: firefly luciferase inhibition; 690 tested, under 10 active; purified P. pyralis FLuc, luminescence, 10 min; Potency, µM (series often up to 57.5 µM), usual class: inhibitors; AID 1508640; shares compounds with PMP22 txn
Target sequence (P08659 whole entry, looked up): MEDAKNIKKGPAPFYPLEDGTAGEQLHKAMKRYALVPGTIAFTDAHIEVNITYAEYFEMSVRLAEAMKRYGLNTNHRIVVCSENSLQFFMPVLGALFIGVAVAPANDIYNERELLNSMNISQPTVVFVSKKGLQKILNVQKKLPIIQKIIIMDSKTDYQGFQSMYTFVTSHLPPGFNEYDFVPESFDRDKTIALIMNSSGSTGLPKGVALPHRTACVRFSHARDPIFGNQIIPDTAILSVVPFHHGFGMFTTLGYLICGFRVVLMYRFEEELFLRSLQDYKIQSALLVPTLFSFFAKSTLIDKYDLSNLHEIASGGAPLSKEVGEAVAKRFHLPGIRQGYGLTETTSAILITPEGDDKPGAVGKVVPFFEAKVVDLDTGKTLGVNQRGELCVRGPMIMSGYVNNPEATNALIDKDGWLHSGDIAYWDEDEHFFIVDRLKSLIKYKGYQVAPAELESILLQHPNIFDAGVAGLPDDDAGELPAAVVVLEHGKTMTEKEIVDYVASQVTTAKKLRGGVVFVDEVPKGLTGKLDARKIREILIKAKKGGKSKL
S16 viab conf – S16 Schwann cell cytotoxicity, confirmatory | shares compounds with PMP22 txn | S16 Schwann cells viability, CellTiter-Glo ATP luminescence, 24 h | Potency, µM (series often up to 57.5 µM), actives largely listed as cytotoxic | actives 7% (n = 690) | AID 1508641
PMP22 txn conf – confirmation of modulators of PMP22 gene transcription in S16 cells; shares compounds with PMP22 txn; S16 Schwann cells Pmp22-F2sN, dual luciferase, 24 h; Potency, µM (highest dose often 57.5 µM), actives largely listed as inhibitors; actives 22% (n = 690); active = clear falling dose curves in both reporters; inconclusive = both reporters move, but less clearly or upward; inactive = either reporter flat; the % is the FLuc reporter signal
PMP22 HiBiT cnf – confirmation of modulators of rat PMP22 protein expression; 95 tested, under 10 active; S16 Schwann cells Pmp22-HiBiT, luminescence, 48 h; shares compounds with PMP22 txn; Potency, µM (doses to about 27.9 µM), actives largely listed as inhibitors; AID 1508647
Target sequence (P25094 whole entry, looked up): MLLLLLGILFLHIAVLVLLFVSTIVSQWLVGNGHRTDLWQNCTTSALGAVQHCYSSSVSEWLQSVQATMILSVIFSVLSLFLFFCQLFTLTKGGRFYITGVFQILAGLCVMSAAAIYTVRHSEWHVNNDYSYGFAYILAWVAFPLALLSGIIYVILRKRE
A number is an active result; - = inactive; ? = inconclusive; . = no result given; [ ] = dose if it differs, or a comment. Unless noted, calls follow the shape of the dose curve; as a rule, active = well fitted curve in the direction sought with a large enough effect; inconclusive = small, poorly fitted or top-dose-only effect, or another doubt; inactive = no such curve, though single readings can be large; an effect the other way counts as inactive or inconclusive.

SMILES	PMP22 txn	mTORC1 inh	HTT-AS promoter	S16 F2sN tox	HTT prom inh	NLuc saturating	NLuc Km ctr	FLuc counter	S16 viab conf	PMP22 txn conf	others
CCC1=Nc2cc(C(=O)NC3CCCC3)ccc2Sc2ccc(Cl)cc21	8.43µM	?	-	?	?	.	.	.	.	.
COc1ccc(Cn2c(CCC(=O)Nc3ccc(C)cc3C)nc3cccnc32)cc1	-	-	-	-	-	.	.	.	.	.
Cn1nnnc1SCCNCc1cc(Br)ccc1OCc1ccccc1Cl	16µM	-	-	?	28µM	?	?	-	-	?
Cc1c(C(=O)Nc2ccccc2Cl)oc2ccc(S(=O)(=O)N3CCCCC3)cc12	14µM	-	-	-	-	-	-	-	-	?
Cc1ccccc1-c1noc(-c2ccc(N3CCOCC3)c([N+](=O)[O-])c2)n1	-	-	?	-	-	.	.	.	.	.
COC(=O)c1ccc(NC(=O)CSc2nc(=O)n(Cc3ccco3)c3c2CCC3)cc1	8.3µM	-	-	-	-	?	?	-	-	-
COc1cc(OC)cc(-c2ccc3ncc4ccc(=O)n(-c5ccc(N6CCNCC6)c(C(F)(F)F)c5)c4c3c2)c1	.	.	-	.	?	.	.	.	.	.
COc1cc2c(cc1OC)C(COc1ccc3c(C)cc(=O)oc3c1)N(C(=O)c1ccc(C)cc1)CC2 (stereo not drawn)	?	-	-	?	-	-	-	-	-	?
COc1ccc(C)cc1NC(=O)Nc1cccc(-c2noc(C)n2)c1	?	?	-	-	-	.	.	.	.	.
O=C(CCS(=O)(=O)c1nc(-c2ccc3c(c2)OCO3)cc(C(F)(F)F)n1)Nc1ccc(F)c(Cl)c1	13µM	-	-	?	?	-	?	-	-	?
CC(C)c1c(C(=O)Nc2ccccc2)c(-c2ccccc2)c(-c2ccc(F)cc2)n1CC[C@H](O)C[C@@H](O)CC(=O)O	.	.	-	.	-	.	.	.	.	.
N#Cc1c(NC(=O)c2cccc3ccccc23)sc2c1CCCC2	.	.	-	.	-	.	.	.	.	.
CCc1ccc(NC(=O)c2ccc3c(c2)c(C)c(C)n3Cc2ccccc2)cc1	?	-	-	-	?	-	-	?	-	?
COc1ccc(/C(C)=C/C(=O)O)c(OC)c1	.	.	-	.	-	.	.	.	.	.
C=C1C(=CC=C2CCC[C@]3(C)[C@@H]([C@H](C)CCCC(C)(C)O)CC[C@@H]23)C[C@@H](O)C[C@@H]1O	.	.	-	.	-	.	.	.	.	.
O=C(C=Cc1c(C(=O)O)[nH]c2cc(Cl)cc(Cl)c12)Nc1ccccc1	.	.	-	.	-	.	.	.	.	.
CCOC(=O)C1=C(CN2CCN(c3cccc(Cl)c3)CC2)NC(=O)NC1c1ccc(Cl)cc1 (stereo not drawn)	?	-	-	-	-	.	.	.	.	.
CCOC(=O)c1cc2c(=O)n3ccccc3nc2n(Cc2ccco2)c1=NC(=O)c1cc(C)cc(C)c1	5.6µM	-	-	?	?	?	?	-	?	4.6µM	PMP22 HiBiT cnf=?
CCCOCc1cc(CN2CCN(c3cccc(Cl)c3)CC2)c(O)c2ncccc12	?	?	-	?	8.91µM	.	.	.	.	.
Cc1ccc(NC(=O)N2CCN(c3ccc(Cl)c(Cl)c3)CC2)cc1	?	-	-	-	?	.	.	.	.	.
CCc1nnc(SCc2ccc(F)cc2Cl)c2cc3sccc3n12	-	-	-	-	-	.	.	.	.	.
Cc1c(C(=O)NCc2cccc(Cl)c2)sc2nc[nH]c(=O)c12	?	-	-	-	-	?	-	-	?	-
Cc1ccc(Cl)cc1NC(=O)c1oc2ccc(S(=O)(=O)N3CCC4(CC3)OCCO4)cc2c1C	7.5µM	-	-	-	-	-	-	-	?	?
Cc1cc(C)c(S(=O)(=O)N2CCN(Cc3nc4ccc(C)cc4o3)CC2)c(C)c1	?	-	-	-	?	.	.	.	.	.
CCOC(=O)C1CCN(C(=O)c2ccc3c(=O)n4nc(Nc5ccccc5)sc4nc3c2)CC1	5.3µM	-	-	-	-	?	?	?	-	-
SMILES	PMP22 txn	mTORC1 inh	HTT-AS promoter	S16 F2sN tox	HTT prom inh	NLuc saturating	NLuc Km ctr	FLuc counter	S16 viab conf	PMP22 txn conf	others
O=C(CSc1nccn1Cc1ccco1)Nc1ccc(F)cc1	-	-	-	-	-	.	.	.	.	.
CC(CC1c2ccccc2CCc2ccccc21)CN(C)C (stereo not drawn)	.	.	-	.	-	.	.	.	.	.
Cc1ccc(C)c(Nc2nn3c(=O)c4ccc(C(=O)NCCc5ccccc5)cc4nc3s2)c1	13µM	-	-	-	-	?	-	-	19µM	11µM
CN1CCN(Cc2ccc(NC(=O)Nc3ccc(Oc4cc(NC(=O)C5CC5)ncn4)cc3)cc2C(F)(F)F)CC1	.	.	-	.	?	.	.	.	.	.
CCCCN(C)CCCNC(=O)C1CCN(c2nc3ccc(CC)cc3s2)CC1	?	18.5µM	?	?	-	.	.	.	.	.
CCOc1ccccc1C(=O)Nc1c(C(=O)Nc2ccc(F)cc2)oc2ccccc12	4.1µM	-	-	-	?	?	-	-	-	5.6µM
CCOc1ccc(-c2cc(CCCC(=O)NCCc3ccc(SC)cc3)no2)cc1	-	-	-	-	0.79µM	.	.	.	.	.
CCCc1ncc(C(=O)O)s1	.	.	-	.	-	.	.	.	.	.
Cc1c(C(=O)Nc2ccccc2Br)oc2ccc(S(=O)(=O)N3CCCCC3)cc12	?	-	-	-	-	-	-	-	-	?
CCOC(=O)c1c(NC(=O)c2nc(S(C)(=O)=O)ncc2Cl)sc(C(C)=O)c1C	4.3µM	3.7µM	-	?	-	?	?	-	14µM	3.4µM	PMP22 HiBiT cnf=?
O=C(NCCCN1CCN(c2cccc(Cl)c2)CC1)c1sc2ncccc2c1-n1cccc1	?	-	-	?	?	.	.	.	.	.
COc1ccc(C)cc1NC(=O)Cn1c(=O)cc(C)c2c(C)nn(C)c21	7.61µM	-	-	-	2µM	-	-	-	-	?

Source: PubChem BioAssay (National Center for Advancing Translational Sciences (NCATS))
